# Source: PubChem BioAssay
# Rows were chosen to be rich in hits. Some 3.4% of all compounds tested hit in one or more screens of this group.
# PLCg1 inh = blocks human PLC-gamma1 enzyme activity. P19174. purified PLC-gamma1, fluorogenic substrate, fluorescence. inhibition, % at 12.2 µM. actives 0.84% (n = 370,000). AID 720700; in the data active = inhibition above about 9.5%
# Target sequence (P19174 whole entry, looked up): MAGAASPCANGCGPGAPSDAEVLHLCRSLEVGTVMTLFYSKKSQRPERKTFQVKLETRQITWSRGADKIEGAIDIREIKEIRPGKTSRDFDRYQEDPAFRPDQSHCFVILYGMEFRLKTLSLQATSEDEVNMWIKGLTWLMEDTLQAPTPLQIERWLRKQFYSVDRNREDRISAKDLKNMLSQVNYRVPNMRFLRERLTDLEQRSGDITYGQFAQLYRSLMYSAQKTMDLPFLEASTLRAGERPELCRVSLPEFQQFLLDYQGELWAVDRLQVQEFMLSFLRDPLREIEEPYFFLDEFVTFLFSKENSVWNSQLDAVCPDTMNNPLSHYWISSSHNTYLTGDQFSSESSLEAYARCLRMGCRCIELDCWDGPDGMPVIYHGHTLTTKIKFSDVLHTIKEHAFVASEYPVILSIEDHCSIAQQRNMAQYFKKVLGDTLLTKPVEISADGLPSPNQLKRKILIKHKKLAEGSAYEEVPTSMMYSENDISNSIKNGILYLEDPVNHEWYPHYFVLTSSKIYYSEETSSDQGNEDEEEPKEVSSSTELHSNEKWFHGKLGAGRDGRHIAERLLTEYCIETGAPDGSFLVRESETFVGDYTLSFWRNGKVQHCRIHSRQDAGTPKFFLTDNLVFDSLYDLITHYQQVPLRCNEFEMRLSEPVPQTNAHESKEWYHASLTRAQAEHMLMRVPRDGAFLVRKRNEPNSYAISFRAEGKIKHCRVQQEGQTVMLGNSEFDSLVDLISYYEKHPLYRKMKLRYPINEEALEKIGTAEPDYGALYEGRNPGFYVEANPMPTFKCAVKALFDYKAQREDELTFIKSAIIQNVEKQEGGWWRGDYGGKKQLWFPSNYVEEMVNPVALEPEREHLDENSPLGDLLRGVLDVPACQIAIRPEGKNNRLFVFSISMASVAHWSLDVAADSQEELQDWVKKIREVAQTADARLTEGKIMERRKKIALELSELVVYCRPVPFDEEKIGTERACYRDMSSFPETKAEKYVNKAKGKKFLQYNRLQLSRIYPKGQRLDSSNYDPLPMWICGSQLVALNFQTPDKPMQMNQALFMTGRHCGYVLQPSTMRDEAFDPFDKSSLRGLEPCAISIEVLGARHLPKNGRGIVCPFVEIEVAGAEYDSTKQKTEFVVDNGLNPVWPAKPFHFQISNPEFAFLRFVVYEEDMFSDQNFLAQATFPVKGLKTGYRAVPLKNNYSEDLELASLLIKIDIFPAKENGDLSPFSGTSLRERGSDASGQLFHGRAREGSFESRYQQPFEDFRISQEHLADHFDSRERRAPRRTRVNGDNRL
# HGIII-sPLA2 inh = Blocks human group III sPLA2 activity. actives 0.56% (n = 370,000). QFRET BODIPY PC-A2 liposome hydrolysis, fluorescence. AID 743126. Q9NZ20. inhibition, % at 12.2 µM;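 active = inhibition above mean plus 3 SD of compounds lying within the high and low control bounds, cut at about 19% in these data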;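 note: 0% = median of test compound wells and 100% = no enzyme DMSO wells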
# PLC-beta3 inh = PLC-beta3 (human) inhibition, primary screen. Q01970. Purified PLC-beta3, fluorogenic substrate, fluorescence. inhibition, % at 12.2 µM. actives 0.18% (n = 370,000). AID 720704; in the data active = inhibition above about 11%;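 note: 0% = median of compound wells on plate and 100% = full blocker control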
# ADAM17 inh = inhibitors of human ADAM17. P78536. recombinant ADAM17, EDANS/DABCYL FRET peptide cleavage. inhibition, % at 6.95 µM. actives 0.83% (n = 370,000);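 active = inhibition above the mean of compounds lying between control limits plus 3 SD, set per campaign, cut at about 8.5% in these data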;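 note: 0% = DMSO-only wells as the low control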
# KLK7 zymogen act = activators of human kallikrein-7 zymogen | P49862 | purified proKLK7, EDANS-DABCYL substrate fluorescence; 100% is mature enzyme control, 0% vehicle | activation, % at 7 µM | actives 0.9% (n = 370,000);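 active = activation above the mean of all tested compounds plus 3 SD, computed per campaign excluding outliers beyond control limits, cut at about 13% in these data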
# ADAM10 inh = ADAM10 inhibition, QFRET primary screen; recombinant ADAM10, EDANS/DABCYL FRET peptide cleavage, 3 h; actives 0.62% (n = 370,000); O14672; inhibition, % at 7 µM;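 active = inhibition above a per-campaign cutoff equal to the mean of compounds falling between control-based bounds plus 3 SD, cut at about 20% in these data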;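 note: 0% = DMSO wells while the 100% control is not disclosed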
# KLK7 act conf = confirmation of human kallikrein-7 zymogen activators | activation, % at 7 µM | actives 68% (n = 3,200) | purified proKLK7, EDANS-DABCYL substrate fluorescence; scaled: vehicle 0, mature enzyme 100 | shares compounds with KLK7 zymogen act;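 active = activation, as change over the incubation, above the mean of all tested compounds plus 3 SD, cut at about 13% in these data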
# EDANS-DABCYL int = fluorescence interference counter-screen for KLK7 activators | shares compounds with KLK7 zymogen act | EDANS-DABCYL substrate fluorescence interference, no enzyme, 4 h; solvent 0%, active enzyme control 100% | activation, % at 7 µM | actives 80% (n = 3,200);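 active = activation above the all-compound mean plus 3 SD, ignoring values outside control-based bounds, cut at about 4.8% in these data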;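 note: value is the 4 h activation minus the activation read at time zero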
# An asterisk follows results filed as active; i = inactive; · = no result shown.
SMILES,PLCg1 inh,HGIII-sPLA2 inh,PLC-beta3 inh,ADAM17 inh,KLK7 zymogen act,ADAM10 inh,KLK7 act conf,EDANS-DABCYL int
O=C(Nc1nc2ccccc2[nH]1)c1cc2ccccc2o1,-69,19,-106,-30,16*,-62,44*,44*
c1cc(-c2ccc(N3CCOCC3)cc2)n2ccnc2c1,i,14,i,i,79*,i,47*,59*
Cc1ccc(S(=O)(=O)N(C)c2ccc(C(=O)Nc3ccccn3)cc2)cc1,2,-9,-4,4,0,9,·,·
O=c1[nH]cccc1-c1nc2ccccc2[nH]1,i,-1,i,i,56*,i,66*,75*
C=CCN1C(=O)[C@@H](CC(=O)N2CCN(C(=O)C3CC3)CC2)[C@]2(C(=O)OC)CCCCC=C12,2,2,3,-2,0,-3,·,·
CCN(C(=O)CSc1nnc(-c2cccnc2)n1Cc1ccco1)c1ccccc1,3,11,-3,-2,0,-8,·,·
Cc1ccc(Cl)cc1NC(=O)C1CCCCC1C(=O)O (stereo not given),1,1,-2,-2,15*,-3,2,0
CCOC(=O)CN1CCCc2nc(-c3ccc(OC)cc3)ccc21,-260,-2,-354,-125,12,-450,·,·
N#CCc1ccc(-c2cccc3nccn23)cc1,-285,9,-408,-471,22*,i,13*,26*
C=CCn1c(=N)c(C(=O)NCCCOC)cc2c(=O)n3cc(C)ccc3nc21,i,6,i,i,143*,i,58*,62*
O=C(OCC#CCSc1nnc(-c2cccc3ccccc23)o1)C1CCCC1,-17,-8,-23,-11,·,-43,·,·
Cn1c(=O)c2cc(NC(=O)OCCF)ccc2n1Cc1cccc(C(F)(F)F)c1,-489,8,i,i,13*,i,9,5.7*
COC(=O)[C@H](C(C)C)N1CCc2nnn(Cc3ccccc3)c2-c2cc(F)ccc2S1(=O)=O,1,-1,2,2,0,1,·,·
COc1ccc(CN2C(=O)CCCC2(C)c2nnnn2-c2ccc3c(c2)OCCO3)cc1 (stereo not given),0,-2,0,-6,0,-7,·,·
Cc1cc(=O)oc2cc(NC(=O)c3ccccc3C(=O)O)ccc12,i,1,i,i,54*,i,14*,16*
COc1cc(-n2c(C)cc(O)cc2=O)ccc1Cl,-6,-5,0,-1,0,2,·,·
CN1C(=O)C2C(c3ccc(N(C)C)cc3)NN(Cc3ccccc3)C2C1=O (stereo not given),-10,-15,-23,-19,15*,-72,14*,13*
O=C(O)c1cc(-c2ccc(Cl)s2)nc2ccccc12,-437,-8,i,i,47*,i,36*,41*
COc1cc2c(cc1OC)CN(CC(=O)Nc1ccc(C#N)cc1)CC2,-132,-1,-157,-21,17*,-76,3,0
O=c1ccc2ccc(O)cc2o1,i,9,i,i,51*,i,64*,70*
CCOC(=O)c1[nH]c2ccc(OC)cc2c1NC(=O)CCN1CCC(C)CC1,-330,0,-495,-94,21*,-358,9,6.8*
CSc1nc2c(c(=O)[nH]c(=O)n2C)n1C/C=C(\C)Cl,3,9,1,-4,0,-1,·,·
O=C1CCN2C=Nc3cccc4ccc1c2c34,i,-162,i,-75,56*,-230,68*,66*
O=C(Nc1cccc([N+](=O)[O-])c1)NC1CCCCN(Cc2ccc(Cl)cc2)C1=O (stereo not given),5,-27,7,6,1,18,·,·
Oc1ccc(C[C@H]2CN([C@@H](Cc3ccccc3)CN3CCCC3CN3C(=S)NC[C@@H]3Cc3ccccc3)C(=S)N2CC2CCCCC2)cc1 (stereo not given in full),4,-8,2,0,0,3,·,·
SMILES,PLCg1 inh,HGIII-sPLA2 inh,PLC-beta3 inh,ADAM17 inh,KLK7 zymogen act,ADAM10 inh,KLK7 act conf,EDANS-DABCYL int
COC(=O)C1CN(Cc2cn(Cc3ccc(OC)cc3)nn2)CCS(=O)(=O)N1Cc1ccc(Cl)cc1 (stereo not given),0,0,0,-1,0,-1,·,·
C[C@H](NC(=O)c1nc[nH]c1C(=O)N[C@H](C)c1ccccc1)C(=O)OC(C)(C)C,1,-10,5,4,0,10,·,·
COC(=O)c1cc2c(s1)-c1ccccc1OC2,i,16,i,i,82*,i,76*,80*
COc1cc2c(cc1OC)/C(=C/C#N)NC(C)(C)C2,-156,-1,-208,-44,19*,-130,12,14*
O=[N+]([O-])c1ccccc1S(=O)(=O)N1CCC(c2cn3ccccc3n2)CC1,-4,12,-9,-2,-1,-11,·,·
O=C(Nc1ccc2c(c1)[nH]c(=O)c1ccccc12)C(F)(F)F,-296,13,-370,-77,211*,-313,163*,153*
COc1ccc(-c2c(C)oc3c(CN4CCOCC4)c(O)ccc3c2=O)cc1,i,0,i,-406,67*,i,24*,32*
CCCn1c(N)c(N(CCOC)C(=O)COC(=O)c2ccccc2NCCO)c(=O)[nH]c1=O,i,-3,i,i,24*,i,29*,29*
CC(C)OCCCn1c(=NC(=O)c2cccs2)c(C#N)cc2c(=O)n3ccccc3nc21,i,-3,i,i,54*,i,68*,63*
CN(C)CCCn1c(N)c(C#N)c2nc3ccccc3nc21,i,-6,i,i,121*,i,63*,72*
Cc1coc2cc3oc(=O)cc(C)c3cc12,-189,4,-201,-70,6,-209,·,·
CC(=O)Oc1ccc2c(C)cc(=O)oc2c1,i,3,i,i,60*,i,540*,531*
CCCCn1c(S(=O)(=O)O)nc2ccccc21,-1,1,-3,-2,0,3,·,·
CC(C)(C)c1ccc(Cn2cnc(-c3ccc([N+](=O)[O-])cc3)c2)cc1,-9,-14,-10,4,-1,5,·,·
